Results from PubChem BioAssay (EPA / NIEHS).
Activity calls are given as the source filed them. The calls were made as follows: active = hit-call score of the fitted dose curve at least 0.9, where 1 is the maximum; inactive = score below 0.9.

How the values were obtained:
[1] = ATG_GRE_CIS: Attagene CIS-FACTORIAL HepG2 Assay for human Glucocorticoid Response Elements (GRE) (AID 2282947); settings: HepG2 GRE cis-reporter, Attagene multiplex mRNA; actives raise or lower the signal
In short: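 Following 24 h chemical exposure of transiently transfected HepG2 cells, total RNA was reverse-transcribed and reporter cDNA amplified, fluorescently labelled and sized by capillary electrophoresis. Signal gain or loss was fitted relative to DMSO vehicle.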

[2] = ATG_ISRE_CIS: Attagene CIS-FACTORIAL HepG2 Assay for human Interferon Regulatory Factor 1 (IRF1) binding to an Interferon-Stimulated Response Element (ISRE) (AID 2282948); settings: HepG2 ISRE cis-reporter (Attagene), mRNA transcription readout; actives raise or lower the signal
In short: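 Cell-based cis-reporter assay; HepG2; 24 h exposure; reporter mRNA by RT-PCR plus capillary electrophoresis fluorescence; activity in either direction scored relative to DMSO.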

[3] = ATG_M_32_CIS: Attagene CIS-FACTORIAL HepG2 Assay for M32 Transcription Factor (Internal Marker) (AID 2282949); settings: HepG2 Attagene cis-factorial M32 reporter, mRNA; actives raise or lower the signal;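 also: background control marker of the multiplexed CIS panel rather than a real target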
In short: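 HepG2 cells transiently transfected with multiplexed cis-regulated reporter units, dosed 24 h. Reporter mRNA quantified by RT-PCR, 6-FAM labelling, HpaI digestion and capillary electrophoresis; bidirectional fit vs DMSO.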

[4] = ATG_M_06_CIS: Attagene CIS-FACTORIAL HepG2 Assay for M06 Transcription Factor (Internal Marker) (AID 2282950); settings: HepG2 Attagene CIS-FACTORIAL M06 internal marker reporter; actives raise or lower the signal
In short: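 Internal background marker within multiplexed cis-reporter HepG2 system. Cells transiently transfected, dosed 24 h; reporter mRNA measured by RT-PCR, HpaI digestion and capillary electrophoresis. Bidirectional fit relative to DMSO.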

[5] = target: Hypoxia-inducible factor 1-alpha (Homo sapiens) (UniProt Q16665); experiment: ATG_HIF1a_CIS: Attagene CIS-FACTORIAL HepG2 Assay for human Hypoxia Inducible Factor 1 (HIF1A) (AID 2282951); settings: HepG2 Attagene cis-factorial HIF1a reporter transcription; actives raise or lower the signal
Chain of Hypoxia-inducible factor 1-alpha (Homo sapiens) (Q16665 whole entry, looked up): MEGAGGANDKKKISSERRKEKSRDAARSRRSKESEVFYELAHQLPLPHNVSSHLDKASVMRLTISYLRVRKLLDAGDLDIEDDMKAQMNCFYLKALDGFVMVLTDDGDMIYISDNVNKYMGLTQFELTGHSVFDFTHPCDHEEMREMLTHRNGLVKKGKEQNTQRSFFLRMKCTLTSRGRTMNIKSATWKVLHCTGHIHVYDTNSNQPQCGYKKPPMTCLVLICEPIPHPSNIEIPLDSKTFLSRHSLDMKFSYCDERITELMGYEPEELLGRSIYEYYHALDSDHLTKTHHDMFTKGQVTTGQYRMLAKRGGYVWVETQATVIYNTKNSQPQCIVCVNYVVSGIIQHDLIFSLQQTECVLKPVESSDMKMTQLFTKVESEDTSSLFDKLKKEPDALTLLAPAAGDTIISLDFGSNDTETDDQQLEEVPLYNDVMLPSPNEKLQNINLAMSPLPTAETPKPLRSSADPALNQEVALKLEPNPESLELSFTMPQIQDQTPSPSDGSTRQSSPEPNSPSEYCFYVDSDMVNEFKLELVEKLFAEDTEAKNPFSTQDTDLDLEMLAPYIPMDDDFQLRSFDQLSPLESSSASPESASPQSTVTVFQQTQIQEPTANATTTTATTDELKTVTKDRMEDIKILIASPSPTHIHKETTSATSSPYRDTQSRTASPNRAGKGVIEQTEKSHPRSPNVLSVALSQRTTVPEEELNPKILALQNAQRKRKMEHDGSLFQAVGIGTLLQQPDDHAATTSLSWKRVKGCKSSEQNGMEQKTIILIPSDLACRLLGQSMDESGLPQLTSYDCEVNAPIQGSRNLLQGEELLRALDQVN
In short: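 In this multiplexed cell assay, HepG2 cells bearing transfected cis reporters are dosed for 24 h and reporter mRNA is read by RT-PCR plus capillary electrophoresis; signal increases and decreases are both scored against DMSO.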

[6] = target: Hepatocyte nuclear factor 6 (Homo sapiens) (UniProt Q9UBC0); experiment: ATG_HNF6_CIS: Attagene CIS-FACTORIAL HepG2 Assay for human Hepatocyte Nuclear Factor 6 (HNF6) (AID 2282952); settings: HepG2 Attagene cis-factorial HNF6 reporter transcription; actives raise or lower the signal
Chain of Hepatocyte nuclear factor 6 (Homo sapiens) (Q9UBC0 whole entry, looked up, the tested form may be a part): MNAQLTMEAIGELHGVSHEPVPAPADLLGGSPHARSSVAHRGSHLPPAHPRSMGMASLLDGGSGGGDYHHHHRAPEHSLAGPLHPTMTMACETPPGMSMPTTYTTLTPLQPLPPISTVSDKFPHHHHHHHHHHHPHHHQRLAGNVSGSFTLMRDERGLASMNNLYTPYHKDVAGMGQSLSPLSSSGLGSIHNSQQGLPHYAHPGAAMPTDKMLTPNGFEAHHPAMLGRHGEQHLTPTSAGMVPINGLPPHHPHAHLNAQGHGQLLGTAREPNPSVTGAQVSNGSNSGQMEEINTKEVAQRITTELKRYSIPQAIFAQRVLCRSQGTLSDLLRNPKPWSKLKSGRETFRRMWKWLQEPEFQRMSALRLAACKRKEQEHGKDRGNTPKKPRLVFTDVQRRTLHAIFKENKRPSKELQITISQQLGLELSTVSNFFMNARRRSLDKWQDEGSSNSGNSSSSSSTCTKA
In short: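 HepG2 cells transiently transfected with cis-element-driven multiplexed reporter units measuring endogenous transcription factor activity. After 24 h exposure, reporter mRNA quantified by RT-PCR, FAM-labelled fragments and capillary electrophoresis; bidirectional fitting versus DMSO.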

[7] = target: Heat shock factor protein 1 (Homo sapiens) (UniProt Q00613); experiment: ATG_HSE_CIS: Attagene CIS-FACTORIAL HepG2 Assay for human Heat Shock Transcription Factor 1 (HSE) (AID 2282953); settings: HepG2 HSE cis-reporter, Attagene RNA transcription; actives raise or lower the signal
Chain of Heat shock factor protein 1 (Homo sapiens) (Q00613 whole entry, looked up): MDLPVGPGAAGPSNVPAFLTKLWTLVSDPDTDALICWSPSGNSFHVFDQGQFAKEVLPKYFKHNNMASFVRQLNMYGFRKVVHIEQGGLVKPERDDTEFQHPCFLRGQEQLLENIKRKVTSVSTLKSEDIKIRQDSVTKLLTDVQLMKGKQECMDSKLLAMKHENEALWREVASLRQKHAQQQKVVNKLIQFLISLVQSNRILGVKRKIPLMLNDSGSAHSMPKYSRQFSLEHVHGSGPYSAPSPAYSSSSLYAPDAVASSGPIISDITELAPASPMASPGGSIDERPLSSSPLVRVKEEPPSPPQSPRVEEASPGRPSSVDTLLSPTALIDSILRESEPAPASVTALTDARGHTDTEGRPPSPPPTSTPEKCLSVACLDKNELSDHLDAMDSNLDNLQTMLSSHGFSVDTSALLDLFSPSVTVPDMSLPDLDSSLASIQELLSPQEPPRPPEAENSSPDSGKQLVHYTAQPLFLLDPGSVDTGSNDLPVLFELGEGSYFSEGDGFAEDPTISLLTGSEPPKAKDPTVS
In short: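 HepG2 cells transfected with cis-promoter reporter units sensing endogenous transcription factor activity; reporter mRNA quantified 24 h post-dose by RT-PCR and capillary electrophoresis of 6-FAM-labelled products. Bidirectional fitting against DMSO.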

[8] = ATG_MRE_CIS: Attagene CIS-FACTORIAL HepG2 Assay for human Metal Responsive Element (MRE) (AID 2282954); settings: HepG2 MRE cis-reporter transcription, Attagene multiplex; actives raise or lower the signal
In short: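 Step one: transfect HepG2 with cis-regulated reporter units. Step two: dose 24 h. Step three: isolate RNA, RT-PCR, 6-FAM label, HpaI digest, capillary electrophoresis. Fit bidirectionally to DMSO.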

[9] = ATG_PBREM_CIS: Attagene CIS-FACTORIAL HepG2 Assay for human Phenobarbital-responsive Enhancer Module (PBREM) (AID 2282955); settings: HepG2 PBREM cis-reporter, Attagene multiplexed transcription; actives raise or lower the signal
In short: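 After a 24 h incubation with test chemical, transfected HepG2 cells yield total RNA; reporter-specific RT-PCR products are fluorescently labelled, HpaI-digested and resolved by capillary electrophoresis against ROX size standards.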

[10] = target: Paired box protein Pax-6 (Homo sapiens) (UniProt P26367); experiment: ATG_Pax6_CIS: Attagene CIS-FACTORIAL HepG2 Assay for human Paired Box 6 (PAX6) (AID 2282956); settings: HepG2 CIS-FACTORIAL PAX6 reporter transcription, RNA readout; actives raise or lower the signal
Chain of Paired box protein Pax-6 (Homo sapiens) (P26367 whole entry, looked up): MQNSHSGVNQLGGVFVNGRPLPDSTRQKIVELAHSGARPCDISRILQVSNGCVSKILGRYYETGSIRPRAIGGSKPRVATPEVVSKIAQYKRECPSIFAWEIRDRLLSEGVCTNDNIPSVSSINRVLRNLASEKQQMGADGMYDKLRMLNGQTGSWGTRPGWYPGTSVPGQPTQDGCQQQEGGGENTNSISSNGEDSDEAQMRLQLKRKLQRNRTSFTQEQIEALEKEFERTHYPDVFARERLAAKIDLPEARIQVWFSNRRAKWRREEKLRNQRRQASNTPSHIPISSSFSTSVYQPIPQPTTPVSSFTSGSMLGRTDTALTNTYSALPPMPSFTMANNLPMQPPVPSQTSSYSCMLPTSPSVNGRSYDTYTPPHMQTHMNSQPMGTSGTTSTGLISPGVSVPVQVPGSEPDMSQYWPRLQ
In short: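 Multiplexed cis-reporter HepG2 system; 24 h treatment; reporter mRNA read by RT-PCR/CE fluorescence; bidirectional fit vs DMSO.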

[11] = ATG_PXRE_CIS: Attagene CIS-FACTORIAL HepG2 Assay for human Pregnane X Receptor Element (PXRE) (AID 2282957); settings: HepG2 Attagene CIS-FACTORIAL PXRE reporter, mRNA; actives raise or lower the signal
In short: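 HepG2 cells transiently transfected with cis-element-driven multiplexed reporter units; after 24 h chemical exposure, reporter mRNA measured by RT-PCR, 6-FAM labelling, HpaI digestion and capillary electrophoresis. Bidirectional fitting relative to DMSO.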

[12] = ATG_PPRE_CIS: Attagene CIS-FACTORIAL HepG2 Assay for human Peroxisome Proliferator-activated Response Element (PPRE) (AID 2282958); settings: HepG2 PPRE cis-element reporter, Attagene transcription factor profiling; actives raise or lower the signal
In short: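 Multiplexed reporter transcription units under cis-regulatory promoters were transfected into HepG2 cells to capture endogenous factor activity. A 24 h incubation preceded RNA isolation and fluorescent RT-PCR fragment analysis.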

[13] = ATG_RORE_CIS: Attagene CIS-FACTORIAL HepG2 Assay for human RAR-related Orphan Receptor Element (RORE) (AID 2282959); settings: HepG2 Attagene cis-factorial RORE reporter, mRNA; actives raise or lower the signal
In short: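 Fluorescence intensity of reporter-specific cDNA fragments, separated by capillary electrophoresis, gives the signal. Source: HepG2 liver cells transiently transfected with cis-element reporters and exposed 24 h; DMSO-normalized bidirectional fit.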

[14] = ATG_Sox_CIS: Attagene CIS-FACTORIAL HepG2 Assay for human SRY-box transcription factor (SOX) (AID 2282960); settings: HepG2 Attagene cis-factorial SOX reporter, mRNA; actives raise or lower the signal
In short: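 After 24 h of chemical treatment, transfected HepG2 reporter cells are lysed for total RNA. Transcript levels come from RT-PCR with labelled primer extension and capillary electrophoresis, analysed bidirectionally versus DMSO.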

[15] = target: Transcription factor Sp1 (Homo sapiens) (UniProt P08047); experiment: ATG_Sp1_CIS: Attagene CIS-FACTORIAL HepG2 Assay for human Specificity Protein 1 (Sp1) (AID 2282961); settings: HepG2 Sp1 cis-reporter transcription, actives raise or lower the signal
Chain of Transcription factor Sp1 (Homo sapiens) (P08047 whole entry, looked up): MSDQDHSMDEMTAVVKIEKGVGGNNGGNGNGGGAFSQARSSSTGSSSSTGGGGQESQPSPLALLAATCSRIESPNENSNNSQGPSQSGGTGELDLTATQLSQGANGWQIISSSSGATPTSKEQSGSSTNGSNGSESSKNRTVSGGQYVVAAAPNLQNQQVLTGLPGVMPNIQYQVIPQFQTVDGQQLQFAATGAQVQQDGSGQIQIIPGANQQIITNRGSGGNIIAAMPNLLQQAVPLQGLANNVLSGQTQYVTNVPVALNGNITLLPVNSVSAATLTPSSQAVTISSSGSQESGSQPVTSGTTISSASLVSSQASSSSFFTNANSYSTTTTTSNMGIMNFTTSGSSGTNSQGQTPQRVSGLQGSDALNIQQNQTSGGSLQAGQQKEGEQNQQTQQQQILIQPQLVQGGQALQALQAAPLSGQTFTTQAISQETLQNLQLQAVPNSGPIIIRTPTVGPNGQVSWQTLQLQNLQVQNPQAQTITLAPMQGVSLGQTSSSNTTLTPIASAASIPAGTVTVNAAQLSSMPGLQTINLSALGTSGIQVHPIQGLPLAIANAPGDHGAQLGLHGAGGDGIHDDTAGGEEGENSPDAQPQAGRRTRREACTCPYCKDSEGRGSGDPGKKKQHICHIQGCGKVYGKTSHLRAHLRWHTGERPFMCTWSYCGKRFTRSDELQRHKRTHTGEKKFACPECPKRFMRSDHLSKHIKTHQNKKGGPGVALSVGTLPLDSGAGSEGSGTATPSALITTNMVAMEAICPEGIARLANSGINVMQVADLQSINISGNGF
In short: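 Sp1-driven reporter mRNA, read as capillary electrophoresis fluorescence after RT-PCR, in transiently transfected HepG2 cells dosed for 24 h; signal change in either direction relative to DMSO.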

[16] = ATG_SREBP_CIS: Attagene CIS-FACTORIAL HepG2 Assay for human Sterol Regulatory Element Binding (SREBP) (AID 2282962); settings: HepG2 Attagene cis-factorial SREBP reporter, mRNA; actives raise or lower the signal
In short: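 mRNA induction of transfected cis-promoter reporters in HepG2 cells, 24 h post-dose. Detection: RT-PCR with 6-FAM-labelled products, HpaI digest, capillary electrophoresis. DMSO served as negative control and baseline.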

[17] = ATG_TA_CIS: Attagene CIS-FACTORIAL HepG2 Assay for human TA Basal Promoter (AID 2282964); settings: HepG2 Attagene CIS-factorial TA basal promoter reporter; actives raise or lower the signal
In short: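 HepG2 cells transiently transfected with multiple reporter units under cis promoter elements, reporting endogenous transcription factor activity; this endpoint tracks the TA basal promoter as background control. Reporter mRNA after 24 h dosing measured by RT-PCR/capillary electrophoresis; bidirectional fits versus DMSO.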

[18] = ATG_TCF_b_cat_CIS: Attagene CIS-FACTORIAL HepG2 Assay for human T-Cell-Factor with beta-catenin (TCF/b-cat) (AID 2282965); settings: HepG2 TCF/beta-catenin cis-reporter transcription, actives raise or lower the signal
In short: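 Using capillary electrophoresis as the read-out, labelled reporter cDNA fragments from transiently transfected HepG2 were sized and quantified. Exposure lasted 24 hours; activity in either direction was referenced to DMSO.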

[19] = target: Signal transducer and activator of transcription 3 (Homo sapiens) (UniProt P40763); experiment: ATG_STAT3_CIS: Attagene CIS-FACTORIAL HepG2 Assay for human Signal Transducer and Activator of Transcription 3 (STAT3) (AID 2282963); settings: HepG2, Attagene cis-factorial STAT3 reporter transcription; actives raise or lower the signal
Chain of Signal transducer and activator of transcription 3 (Homo sapiens) (P40763 whole entry, looked up): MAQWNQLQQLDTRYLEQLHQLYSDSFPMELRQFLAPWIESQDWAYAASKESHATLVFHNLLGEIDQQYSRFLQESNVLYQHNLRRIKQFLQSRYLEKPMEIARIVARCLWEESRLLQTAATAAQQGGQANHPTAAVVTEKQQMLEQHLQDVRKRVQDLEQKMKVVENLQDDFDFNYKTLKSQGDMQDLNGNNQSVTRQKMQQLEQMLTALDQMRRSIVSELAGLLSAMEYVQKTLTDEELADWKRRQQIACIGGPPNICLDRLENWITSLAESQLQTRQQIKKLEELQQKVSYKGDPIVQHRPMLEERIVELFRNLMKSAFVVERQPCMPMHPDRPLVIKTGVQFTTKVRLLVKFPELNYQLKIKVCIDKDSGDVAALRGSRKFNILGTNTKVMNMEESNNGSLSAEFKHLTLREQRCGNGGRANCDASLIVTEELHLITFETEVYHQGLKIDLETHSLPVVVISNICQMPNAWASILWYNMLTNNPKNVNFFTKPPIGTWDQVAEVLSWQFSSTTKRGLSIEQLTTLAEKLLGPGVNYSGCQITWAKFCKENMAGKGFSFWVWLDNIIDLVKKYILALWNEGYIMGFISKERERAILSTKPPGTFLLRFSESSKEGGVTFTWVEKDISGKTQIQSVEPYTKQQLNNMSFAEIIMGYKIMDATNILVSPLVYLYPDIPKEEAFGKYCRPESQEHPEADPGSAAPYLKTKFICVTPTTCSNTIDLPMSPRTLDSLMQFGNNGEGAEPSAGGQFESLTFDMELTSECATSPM
In short: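 Transcript-level reporter assay. HepG2 transient MRTU transfection, 24 h exposure, fluorescence detection after RT-PCR and CE; DMSO baseline.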

[20] = target: Bile acid receptor (Homo sapiens) (UniProt Q96RI1); experiment: ATG_IR1_CIS: Attagene CIS-FACTORIAL HepG2 Assay for human Nuclear Receptor Subfamily 1 Group H Member 4 (NR1H4), IR1 submotif (AID 2282946); settings: IR1 reporter transcription, actives raise or lower the signal
Chain of Bile acid receptor (Homo sapiens) (Q96RI1 whole entry, looked up): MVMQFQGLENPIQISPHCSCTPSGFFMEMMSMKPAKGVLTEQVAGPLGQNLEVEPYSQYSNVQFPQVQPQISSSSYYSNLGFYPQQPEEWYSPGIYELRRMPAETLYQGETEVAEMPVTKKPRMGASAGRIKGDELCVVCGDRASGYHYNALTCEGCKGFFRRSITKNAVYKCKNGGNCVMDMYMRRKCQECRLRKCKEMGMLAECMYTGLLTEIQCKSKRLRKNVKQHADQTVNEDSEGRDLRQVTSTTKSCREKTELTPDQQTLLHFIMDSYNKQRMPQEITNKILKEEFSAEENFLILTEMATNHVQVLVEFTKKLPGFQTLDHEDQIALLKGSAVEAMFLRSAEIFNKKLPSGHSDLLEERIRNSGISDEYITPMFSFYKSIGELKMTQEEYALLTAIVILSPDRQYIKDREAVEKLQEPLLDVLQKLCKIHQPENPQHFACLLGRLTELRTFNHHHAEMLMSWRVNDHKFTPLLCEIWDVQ
In short: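 Transient MRTU transfection, HepG2; 24 h dosing; RNA → RT-PCR → 6-FAM primer extension → HpaI digest → capillary electrophoresis fluorescence. Gain/loss of signal fitted relative to DMSO.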

Measured: AC50

Cn1cc(-c2ccccc2)c(=O)c(-c2cccc(C(F)(F)F)c2)c1
active: [2] 61.1 µM | [11] 4.31 µM | [18] 100 µM
not listed: [19] | [20]
inactive: all other assays above

Oc1ccc2ccc3cccc4ccc1c2c34
active: [5] 0.00117 µM
not listed: [11] | [12] | [20]
inactive: all other assays above

Oc1ccccc1Cl
not listed: [13] | [20]
inactive: all other assays above

CCN(CC)CCO
not listed: [20]
inactive: all other assays above

CN(C)c1ccccc1
not listed: [4] | [9] | [12] | [13] | [19]
inactive: all other assays above

CCCSC(=O)N(CCC)CCC
not listed: [11] | [12] | [19] | [20]
inactive: all other assays above

OCCCBr
not listed: [19] | [20]
inactive: all other assays above

Cc1ccc(N)c(N)c1
active: [8] 29.1 µM | [13] 31.2 µM
not listed: [11] | [12] | [19] | [20]
inactive: all other assays above

c1ccc(NNc2ccccc2)cc1
not listed: [4] | [9] | [11] | [12] | [19]
inactive: all other assays above

CC(C)(C)C(O)(CCc1ccc(Cl)cc1)Cn1cncn1 (stereo not given)
active: [8] 100 µM | [16] 1.79 µM
not listed: [11] | [20]
inactive: all other assays above

Nc1ccc(Oc2ccc(N)cc2)cc1
not listed: [20]
inactive: all other assays above

Cc1ccc([N+](=O)[O-])cc1
not listed: [11] | [20]
inactive: all other assays above

OCCOCCO
not listed: [4] | [7] | [19]
inactive: all other assays above

CC(C)(C)OOC(C)(C)CCC(C)(C)OOC(C)(C)C
active: [11] 8.34 µM | [15] 177 µM | [16] 38 µM
not listed: [4] | [12] | [19] | [20]
inactive: all other assays above
